# HT1080-NT tox: kills 2HG-producing HT-1080-NT fibrosarcoma cells. Potency, µM (top dose mostly 46.1 µM), inactives show top-dose activity, negative = less viability, most hits filed as cytotoxic. actives 1.6% (n = 360,000). HT-1080-NT fibrosarcoma viability, CellTiter-Glo ATP luminescence, 48 h;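 also: NT is the 2HG producing partner of a matched IDH1 knockdown line; 0% = DMSO-treated cells and -100% = media-only wells without cells; nearly all actives have a fitted effect of over 55% in size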
#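 Viability of the 2HG-overproducing fibrosarcoma line after 48 hours of compound exposure at 37 degrees C was determined by luminescence with CellTiter-Glo, and concentration-effect curves were then fitted and categorized.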
# DT40 TDP1 CPT: growth inhibition of DT40 Tdp1-/-;hTDP1 cells with camptothecin (screen for TDP1 inhibitors) | chicken DT40 Tdp1-/-;hTDP1 cells + 20 nM CPT, ATP luminescence, 48 h | Potency, µM (top dose mostly 46.2 µM), inactives show top-dose activity change, negative = growth inhibition, actives largely listed as inhibitors | actives 12% (n = 420,000) | AID 686979; also: % is scaled to controls: 0 for no effect and ±100 for the full control effect; nearly all actives have a fitted effect of over 55% in size
#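 Chicken DT40 Tdp1-/- cells stably complemented with human TDP1 were seeded at 400 cells/well in medium containing 20 nM camptothecin, exposed to pin-transferred compounds, and grown at 37 °C for at least 48 hr. Viability was read as ATP luminescence.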
# HT1080 IDH1KD tx: HT-1080 IDH1 knockdown cell toxicity (counter line); AID 686971; Potency, µM (highest dose often 46.1 µM), for inactives: at the highest dose activity, negative = toxicity, hits mostly cytotoxic; HT-1080 IDH1 knockdown viability, ATP luminescence, 48 h; actives 2% (n = 360,000);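 also: 0% = DMSO wells and -100% = cell-free medium wells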
#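 % activity derives from luminescence (CellTiter-Glo), normalised to DMSO and no-cell wells. HT-1080-IDH1KD cells, 750/well, had 48 h compound exposure at 37 °C.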
# TDP1 cell noCPT: qHTS for Inhibitors of human tyrosyl-DNA phosphodiesterase 1 (TDP1): qHTS in cells in absence of CPT | DT40 Tdp1-/- hTDP1 cells, no CPT, ATP luminescence, 48 h | Potency, µM (series often up to 46.2 µM), for inactives: top-dose activity change, negative = growth inhibition, actives largely listed as inhibitors | actives 15% (n = 420,000) | AID 686978, 2013; also: % is scaled to controls: 0 for no effect and ±100 for the full control effect; nearly all actives have a fitted effect of over 55% in size
#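 DT40 Tdp1-/-;hTDP1 cells, no CPT (DMSO vehicle only), 400 cells/well; compounds pin-transferred; ≥48 hr, 37 °C; CellTiter-Glo 30 min RT dark, luminescence read.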
# TGFb SMAD3 inh: blocks TGF-b signaling | HepG2 CAGA-GFP TGF-b/SMAD3 reporter, GFP fluorescence, 18 h; TGF-beta stimulated, 500 pg/mL final | Potency, µM (top dose mostly 46.1 µM), without a hit: top-dose activity, negative = inhibition, most hits filed as inhibitors | actives 1.2% (n = 410,000) | AID 588855; also: % is scaled to controls: 0 for no effect and ±100 for the full control effect; nearly all actives have a fitted effect of over 65% in size
#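 HEPG2 CAGA-GFP cells (1000/well, DMEM with 1% FBS) were pre-incubated 2 h at 37 degrees C, given compound by pin tool, then stimulated with TGF-beta at 500 pg/mL final for 18 h before per-cell GFP fluorescence imaging.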
# HepG2 tox: HepG2 cytotoxicity, counter-screen for TGF-b inhibitors | HepG2 CAGA-GFP viability, ATP luminescence, 18 h | Potency, µM (doses to about 46.1 µM), for the others: at the top dose activity change, negative = cytotoxicity, hits mostly cytotoxic | actives 0.76% (n = 410,000) | AID 588856
#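 HepG2 CAGA-GFP cells (1000/well, DMEM with 1% FBS) received compound, then TGF-beta at 500 pg/mL final, and were incubated 18 hours at 37 degrees C. Viability was read by CellTiter-Glo luminescence. Media-only wells were set as complete cell-killing and DMSO as no toxicity.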
# * marks the source's active call; other numbers are inactive results; u = inconclusive; x = not tested or not shown; [ ] = remark or other dose. Hits are enriched below; roughly 17% of the tested compounds scored in any of these assays. Calls follow the shape of the dose curve; as a rule, active = well fitted curve in the direction sought with a large enough effect; inconclusive = small, poorly fitted or top-dose-only effect, or another doubt; inactive = no such curve, though single readings can be large; an effect the other way counts as inactive or inconclusive. Potency is read from the fitted curve at half-maximal effect.
SMILES,HT1080-NT tox,DT40 TDP1 CPT,HT1080 IDH1KD tx,TDP1 cell noCPT,TGFb SMAD3 inh,HepG2 tox
C[C@@H]1CN(Cc2ccc3c(c2)CN(Cc2cccc(O)c2)CCO3)C[C@H](C)O1,x,-1.0%[9.04 µM],x,u,x,x
COc1cccc(C(O)c2nc(-c3ccc(F)c(Cl)c3)cs2)c1 (stereo unspecified),u,16.4µM*,u,u,u,-52.3%
COc1cc(=O)n2c(c1C(=O)NCc1cccc(F)c1)CCN(Cc1cccnc1)CC2,x,-5.5%,x,-19.7%,x,x
COCCNC(=O)/C(C#N)=C/c1c(N2CCN(c3cccc(Cl)c3)CC2)nc2c(C)cccn2c1=O,u,16.4µM*,-11.2%,23.1µM*,u,-41.5%
NC(=O)c1ccc(NC(=O)CCN=C2NS(=O)(=O)c3ccccc32)cc1,1.9%,-1.0%,11.7%,-2.3%,-16.0%,4.3%
N#Cc1c([N+](=O)[O-])cc([N+](=O)[O-])cc1S(=O)(=O)Cc1ccccc1,20.6µM*,0.206µM*,2.91µM*,0.184µM*,3.98µM*,10µM*
O=C(OCCN1CCCC1)C1(c2ccccc2)CCCC1,-1.9%,-24.1%,-5.8%,-5.8%,-5.6%,11.1%
Cc1cc(C(=O)NNc2ccccc2F)no1,5.17µM*,-23.8%,2.59µM*,-29.2%,6.3%,-4.3%
CC(Sc1nnc(CNc2cccc3ccccc23)n1-c1ccccc1)C(=O)N/N=C/c1ccco1 (stereo unspecified),-11.5%,-5.4%,3.4%,-3.7%,-1.3%,-17.6%
CCc1ccc2nc(N3CCC(C(=O)NCCC(C)C)CC3)sc2c1,x,u,x,u,3.7%,-33.8%
Cc1ccc(CNC(=O)c2cc(-c3ccccc3)n(Cc3cc(C)no3)n2)cc1,18.8%,20.6µM*,1.3%,u,-23.0%,1.7%
COc1ccc(Oc2ccccc2C=O)cc1,-25.7%,11.6µM*,-27.1%,5.8µM*,1.9%,-33.2%
COc1cccc(-c2cnc3c(NC(C)=O)cc(-c4ccc(OC)c(OC)c4)cn23)c1,u,10.3µM*,u,14.6µM*,23.8%,0.4%
CCCCCCn1c(=O)n2n(c1=O)C[C@]1(OC(=O)NC3CCCC3)CN(S(=O)(=O)c3ccc(C)cc3)C[C@]1(O)C2,u,u,u,23.1µM*,u,-22.7%
Cc1cccc(-c2nnc(SC(C)C(=O)N3CCOCC3)o2)c1 (stereo unspecified),9.6%,3.1%,6.6%,2.9%,-1.2%,-0.8%
Cc1ccc2c(c1)N(C(=O)N1CCC(C(=O)NCc3cccc(Br)c3)CC1)CCO2,x,u,x,20.6µM*,u,-29.5%
Cc1ccc(-c2noc(-c3ccc(NCc4cccnc4)c([N+](=O)[O-])c3)n2)cc1,x,u,x,5.17µM*,12.9%,2.2%
COc1cccc(Cn2cnc(-c3ccccc3OC)c2-c2cccs2)c1,u,u,-22.8%,u,x,x
CCSc1nc2ccccc2c(=O)n1CCc1ccc(OC)c(OC)c1,-5.3%,13µM*,-15.6%,11.6µM*,u,-4.1%
COc1ccc(OC)c(/C=C/c2ccnc3ccccc23)c1,u,3.66µM*,u,4.61µM*,u,-76.2%
COc1ccc(F)cc1C(=O)C1CCCN(Cc2ccc(Sc3nncn3C)o2)C1 (stereo unspecified),2.5%,-1.6%,9.1%,11.7%,-9.2%,-4.3%
CC(=O)Nc1ccc(SC(C)C(=O)NC(N)=O)cc1 (stereo unspecified),-0.4%,0.8%,0.0%,-0.9%,0.8%,-5.1%

# Screening results from PubChem BioAssay.
